Measurements as given in PubChem BioAssay (NCATS).
Records with an inconclusive call do not appear. Active and inactive are the calls of the source. The call rests on the fitted dose curve; in most records, active means well fitted cell-killing curve with a large enough effect; inconclusive means small, poorly fitted or top-dose-only effect; inactive means flat fitted curve, though single readings scatter.

Assay: qHTS of pediatric cancer cell lines to identify multiple opportunities for drug repurposing: Primary screen for U-2 OS cells (AID 1347096); further: nearly all actives have a fitted effect of over 50% in size
Conditions: U-2 OS viability, CellTiter-Glo luminescence, 48 h; series mostly up to 46 µM; activity change, negative = cytotoxic: at the top concentration
From the text: Drug repurposing or repositioning has been offered as a strategy for drug development in oncology programs. This approach has special potential for childhood cancers and other rare or orphan diseases, where the expected return on new drug development has been a disincentive to pharmaceuticals.
In this project we exploit the poly-pharmacology of drugs to discover new indications via phenotypic screening of a panel of 19 well-characterized cell lines derived from solid tumors seen in children and adolescents. The goal is to identify approved drugs with previously unrecognized anticancer properties that has the potential to reveal new mechanisms and biological processes involved in carcinogenesis or drug resistance. We employed a titration-based paradigm (quantitative high-throughput screening or qHTS), where all compounds were tested at multiple concentrations for their effect on cell viability. Concentration-response curves (CRCs) were derived directly from the primary screen, and both potency and efficacy values were used to identify compounds with robust bioactivity profiles. We screened the NIH Chemical Genomics Center (NCGC) Pharmaceutical Collection (NPC) and Mechanism Interrogation Plate (MIPE) small molecule collections of approved and investigational compounds against these cell lines; and measured metabolically active cells after 48 hours of compound treatment as a proxy for cell viability.
Assay Submitter: Nathalia J. Martinez, National Center for Advancing Translational Sciences, National Institutes of Health, Rockville, MD, USA; email: natalia.martinez@nih.gov
[1] Shen, M et al. Quantitative high-throughput phenotypic screening of pediatric cancer cell lines identifies multiple opportunities for drug repurposing. Oncotarget 2017 Dec 19;9(4):4758-4772. PMID 29435139.
The cells were obtained from University of North Carolina (UNC), Pediatric Preclinical Testing Program (PPT), and Coriell Institute (CI).
qHTS cell viability assay:
Cells were assayed in growth media at a density of 500-1,000 cells/well. Five microliters of cells were dispensed into 1,536-well, white, solid-bottom, TC-treated plates (Greiner Bio One) using a multidrop dispenser and incubated at 37 degrees C, 5% CO2, under a humidified atmosphere for 5 hours. Twenty-three nanoliters of compounds and controls (neutral control DMSO or positive control bortezomib at final concentration of 2.3 µM) were subsequently transferred by Kalypsys pintool. For primary screens, the MIPE collection was tested at 11-point dilutions (final concentrations range from 0.78 nM to 46 µM) and the NPC collection at 8-point dilutions (final concentrations range from 0.59 nM to 46 µM). Compounds tested in follow-up screens were assayed at 11-point dilutions. Cells were incubated for 48 hours, followed by addition of 3 µL of CellTiter-Glo (Promega). After a 15 min incubation at room temperature, samples were analyzed for luminescence intensity using a ViewLux High-throughput CCD imager equipped with clear filters.
Potency means the concentration at half of the fitted maximal effect.

Compound | activity change, negative = cytotoxic | Potency
NC(=O)OCCCc1ccccc1 | 11.8% (inactive) | –
COc1ccc(OC)c(CC(C)N)c1 (stereo not given) | -5% [at 92.7 µM] (inactive) | –
CC1=C2[C@H]3OC(=O)[C@@H](C)[C@@H]3CC[C@@]2(C)C=CC1=O | -12.4% (inactive) | –
CC(C)NCC(O)c1ccc(N)c(C#N)c1 (stereo not given) | 9.77% (inactive) | –
CN1C2CCC(C)(C)C1CC(OC(=O)C(O)(c1cccs1)c1cccs1)C2 (stereo not given) | 3.73% (inactive) | –
CCC1(CC)C(=O)NC(=O)NC1=O | 7.33% (inactive) | –
CCNc1nc(Cl)nc(NCC)n1 | 0.0816% (inactive) | –
CN1C(=O)[C@@H](NC(=O)c2cc3ccccc3[nH]2)N=C(c2ccccc2)c2ccccc21 | -17.2% (inactive) | –
C=CCOC(Cn1ccnc1)c1ccc(Cl)cc1Cl (stereo not given) | -14.8% (inactive) | –
CN(C)CCc1c[nH]c2cccc(O)c12 | 4.82% [at 92.7 µM] (inactive) | –
O=C(CCCN1CCC(n2c(=O)[nH]c3ccccc32)CC1)c1ccc(F)cc1 | -13.3% (inactive) | –
CCCOC(=O)Cc1ccc(OCC(=O)N(CC)CC)c(OC)c1 | 7.16% (inactive) | –
CCN(CC)CCOC(=O)C(C)(c1ccccc1)c1ccccc1 | -7.98% (inactive) | –
Oc1c(Br)cc(Br)cc1Br | 13.4% (inactive) | –
Cc1c(Cl)c(=O)oc2cc(OP(=O)(OCCCl)OCCCl)ccc12 | 6.18% (inactive) | –
NCc1cccnc1 | 9.61% (inactive) | –
CC(C(O)c1ccccc1)N(C)C/C=C/c1ccccc1 (stereo not given) | -9.2% (inactive) | –
ClCCCN1CCN(c2cccc(Cl)c2)CC1 | 5.65% (inactive) | –
CN(C)CCc1c[nH]c2ccccc12 | -6.07% [at 155 µM] (inactive) | –
CNC(=O)NC(O)C(Cl)(Cl)Cl (stereo not given) | 4.73% (inactive) | –

Compound | activity change, negative = cytotoxic | Potency
COP(=O)(OC)C(O)C(Cl)(Cl)Cl (stereo not given) | 3.43% (inactive) | –
CN(C)CCc1c[nH]c2ccc(O)cc12 | 3.72% [at 92.7 µM] (inactive) | –
c1cc2c(c(N3CCNCC3)c1)OCCO2 | 5.54% (inactive) | –
O=C(N[C@H]1N=C(c2ccccc2F)c2cccc3c2N(CC3)C1=O)c1cc2ccccc2[nH]1 | 5.14% (inactive) | –
CCCC[N+]1(C)[C@@H]2CC(OC(=O)[C@H](CO)c3ccccc3)C[C@H]1[C@@H]1O[C@@H]12 (stereo not given in full) | 13% (inactive) | –
O=c1n(Cl)c(=O)n(Cl)c(=O)n1Cl | 4.93% (inactive) | –
Nc1ccccc1C(=O)OCC(O)CO (stereo not given) | 10.6% (inactive) | –
CCOC(C(=O)OCCN(C)C)(c1ccccc1)c1ccccc1 | 5.9% (inactive) | –
O=c1[nH]c2cc(Cl)ccc2n1C1CCNCC1 | 8.65% (inactive) | –
NC(=O)CN1CCCC1=O | 10.4% (inactive) | –
COc1ccc(C(=O)N2CCCC2=O)cc1 | – | inactive
CC(C)=CCN1CC[C@@]2(C)c3cc(O)ccc3C[C@@H]1[C@@H]2C | -12.1% [at 92.7 µM] (inactive) | –
C[C@@H]1CN(C2CCC(C#N)(c3ccc(F)cc3)CC2)CC[C@]1(C(=O)O)c1ccccc1 (stereo not given in full) | 8.45% (inactive) | –
COCC(=O)N(c1c(C)cccc1C)C(C)C(=O)OC (stereo not given) | 9.25% (inactive) | –
C=CC[C@]1(O)CC[C@H]2[C@@H]3CCC4=CC(=O)CCC4=C3C=C[C@@]21C | 2.9% (inactive) | –
CC[C@H](O)C(C[C@H](C)N(C)C)(c1ccccc1)c1ccccc1 | -12.1% [at 92.7 µM] (inactive) | –
COc1cc(N)c(Cl)cc1C(=O)NC1CN2CCC1CC2 (stereo not given) | 3.95% (inactive) | –
Cc1ccc([N+](=O)[O-])[c]2c1[O][Hg]2 | – | 2660 nM (active)
C=CCN1CC[C@]23CCCC[C@H]2[C@H]1Cc1ccc(O)cc13 | -5.21% (inactive) | –
CC(C)(O)C(Cl)(Cl)Cl | 13.2% (inactive) | –
